Results filed as inconclusive are left out. Active and inactive are the calls of the source. Calls follow the shape of the dose curve; as a rule, active = well fitted curve in the direction sought with a large enough effect; inconclusive = small, poorly fitted or top-dose-only effect, or another doubt; inactive = no such curve, though single readings can be large; an effect the other way counts as inactive or inconclusive.
Columns and labels:
[1] = qHTS of pediatric cancer cell lines to identify multiple opportunities for drug repurposing: Confirmatory screen for RD cells (AID 1347124);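 also: cells exposed to compound for 48 h before viability readout; nearly all actives have a fitted effect of over 65% in size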; also: potency is read from the fitted curve at half-maximal effect
Outline: (§1)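 Viability after 48 h compound treatment at 37C, 500-1,000 cells/well, read as ATP luminescence with CellTiter-Glo. Primary screens used 11-point (MIPE, 0.78 nM-46 µM) or 8-point (NPC, 0.59 nM-46 µM) final concentrations; follow-up screens used 11-point dilutions.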

[2] = qHTS of pediatric cancer cell lines to identify multiple opportunities for drug repurposing: Confirmatory screen for Rh18 cells (AID 1347125); also: nearly all actives have a fitted effect of over 55% in size; also: potency is read from the fitted curve at half-maximal effect
Outline: as §1

[3] = qHTS of pediatric cancer cell lines to identify multiple opportunities for drug repurposing: Confirmatory screen for SK-N-SH cells (AID 1347129);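 also: cells exposed to compound for 48 h before viability read; nearly all actives have a fitted effect of over 60% in size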; also: potency is read from the fitted curve at half-maximal effect
Outline: as §1

Furin (Homo sapiens) = Furin (Homo sapiens) (UniProt P09958); experiment: Furin counterscreen qHTS for Zika virus inhibitors (AID 1347149); also: nearly all actives have a fitted effect of over 70% in size; also: potency is read from the fitted curve at half-maximal effect;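 as to activity change, negative = inhibition: purified recombinant full-length human furin enzyme at 5 nM; fluorescence gain from furin cutting a BOC-RVRR-AMC peptide substrate over 15 min; top concentration of the series differs between compounds; plate controls were no-inhibitor control for no effect and no-enzyme control for full effect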
Outline: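 Fluorogenic cleavage of BOC-RVRR-AMC (2 microM final, Km ~15 µM) was monitored (ex 340, em 450 nm) at 37C after 15 min RT preincubation of 5 nM furin with compounds in HEPES pH 7.0 buffer with CaCl2 and Triton X-100. Percent inhibition was fitted to a 4-parameter Hill curve.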

[4] = tested on: Zika virus NS2B-NS3 protease (linked construct); experiment: Confirmatory screen NINDS AMC qHTS for Zika virus inhibitors (AID 1347152); also: nearly all actives have a fitted effect of over 70% in size; also: potency is read from the fitted curve at half-maximal effect;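 as to activity change, negative = inhibition: top concentration of the series differs between compounds; 0% = no-inhibitor control and -100% = no-enzyme control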
Outline: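 IC50s from 4-parameter Hill fits of percent inhibition, based on AMC fluorescence gain (340/450 nm) over 15 min with 10 microM Bz-Nle-KRR-AMC. Enzyme: 1 nM linked NS2B-NS3 in Tris-HCl pH 8.0; 15-min compound preincubation.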

[5] = tested on: Zika virus NS2B-NS3 protease (unlinked complex); experiment: Confirmatory screen GU AMC qHTS for Zika virus inhibitors (AID 1347153); also: nearly all actives have a fitted effect of over 70% in size; also: potency is read from the fitted curve at half-maximal effect
Outline: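 Unlinked enzyme 25 nM, Tris pH 8.0/0.01% Tween 20; cpd 15 min RT, dark; + AMC substrate 10 µM (Km 18.3 µM); 340/450 nm read at t0 and 15 min; % inhibition → 4-param fit.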

[6] = HepG2 cells viability qHTS for Zika virus inhibitors (AID 1347168); also: % is scaled to controls: 0 for no effect and ±100 for the full control effect
Outline: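 Cells seeded at 2.5 x 10^5 cells/mL in DMEM with 4% FBS and attached overnight at 37 degrees C, then exposed to compound for 24 to 48 hours. Viability read as ATP content by CellTiter Glo luminescence.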

[7] = tested on: Zika virus NS2B-NS3 protease; experiment: Primary screen GU AMC qHTS for Zika virus inhibitors (AID 1347154); also: nearly all actives have a fitted effect of over 70% in size; also: potency is read from the fitted curve at half-maximal effect;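 as to activity change, negative = inhibition: 0% = no-inhibitor control and -100% = no-enzyme control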
Outline: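 Unlinked Zika NS2B hydrophilic domain–NS3 protease complex at 25 nM in 10 mM Tris-HCl pH 8.0, 0.01% Tween 20, with an AMC peptide substrate. Fluorescence change (340/450 nm) over 15 min at room temperature, normalized to controls, fitted to 4-parameter Hill.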

[8] = qHTS of pediatric cancer cell lines to identify multiple opportunities for drug repurposing: Confirmatory screen for OHS-50 cells (AID 1347128);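 also: compound exposure lasted 48 h at 37 degrees C; nearly all actives have a fitted effect of over 55% in size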; also: potency is read from the fitted curve at half-maximal effect
Outline: as §1

[9] = tested on: Zika virus NS2B-NS3 protease (unlinked complex); experiment: Primary screen GU Rhodamine qHTS for Zika virus inhibitors: Unlinked NS2B-NS3 protease assay (AID 1347159); also: nearly all actives have a fitted effect of over 60% in size; also: potency is read from the fitted curve at half-maximal effect; as to activity change, negative = inhibition: % is scaled to controls: 0 for no effect and ±100 for the full control effect
Outline: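 Compounds, tested up to 114 microM, were incubated for 15 minutes with 25 nM unlinked NS2B-NS3 protease at pH 8.0. Cleavage of 1.5 microM Rhodamine110 substrate was then followed by fluorescence for 15 minutes.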

[10] = tested on: Zika virus NS2B-NS3 protease (linked construct); experiment: Primary screen NINDS Rhodamine qHTS for Zika virus inhibitors (AID 1347160); also: nearly all actives have a fitted effect of over 55% in size; as to activity change, negative = inhibition: % is scaled to controls: 0 for no effect and ±100 for the full control effect
Outline: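 Percent inhibition, normalized to uninhibited and enzyme-free controls, is fitted to a 4-parameter Hill equation. Fluorescence change comes from a 15-min cleavage of 1.5 microM bis-peptide Rhodamine110 substrate by 25 nM linked NS2B-NS3 at room temperature.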

[11] = qHTS of pediatric cancer cell lines to identify multiple opportunities for drug repurposing: Confirmatory screen for Saos-2 cells (AID 1347127); also: nearly all actives have a fitted effect of over 60% in size; also: potency is read from the fitted curve at half-maximal effect
Outline: as §1

[12] = target: N-terminal Xaa-Pro-Lys N-methyltransferase 1 (Homo sapiens) (UniProt Q9BV86); experiment: qHTS Assay for Inhibitors of N-terminal methyltransferase 1 (NTMT1): LOPAC validation of the NTMT1 SAHH-coupled ThioGlo3 Assay (AID 1347143); also: potency is read from the fitted curve at half-maximal effect; as to activity change, negative = inhibition: % is scaled to controls: 0 for no effect and ±100 for the full control effect
Outline: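 Recombinant human NTMT1 (125nM) was pre-incubated 1 min at room temperature with compounds over a concentration range, then a mix of 100uM SAM, 10uM SAHH and 15uM ThioGlo3 (concentrations in added reagent) was added. ThioGlo3 fluorescence (ex 340/em 450nm) after 30 min was normalized to the initial reading.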

[13] = tested on: Zika virus NS2B-NS3 protease (unlinked); experiment: Optimization of GU AMC qHTS for Zika virus inhibitors: Unlinked NS2B-NS3 protease assay (AID 1347151); also: nearly all actives have a fitted effect of over 80% in size; also: potency is read from the fitted curve at half-maximal effect;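 as to activity change, negative = inhibition: series mostly up to about 52 µM; 0% = no-inhibitor control and -100% = no-enzyme control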
Outline: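 Fluorescence gain (340/450 nm) over 15 min at room temperature, ~20% conversion, gave percent inhibition fitted to a 4-parameter Hill equation; enzyme was unlinked NS2B-NS3 (25 nM final), pH 8.0 Tris buffer.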

[14] = Confirmatory screen NINDS Rhodamine qHTS for Zika virus inhibitors (AID 1347161);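 also: purified Zika NS2B-NS3 protease with linked NS2B cofactor domain and Rhodamine110 peptide substrate; series mostly up to about 110 µM; plate controls were no-inhibitor control for no effect and no-enzyme control for full effect; nearly all actives have a fitted effect of over 60% in size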
Outline: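 qHTS dose-response: 25 nM linked protease, pH 8.0 Tris/Tween buffer, cpd titration, 15 min RT preinc, 1.5 microM Rhod110 peptide, 15 min reaction (~15% conversion), Ex480/Em540; 4-parameter Hill fit.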

[15] = target: Lysine-specific demethylase 5B (Homo sapiens) (UniProt Q9UGL1); experiment: Optimization screen for KDM5B Histone Demethylases FDH coupled qHTS against the LOPAC library (AID 1347166); also: 0% is about no effect
Outline: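 KDM5BDeltaAP (200nM final) preincubated 10 min with compound, then 12.5uM H3K4Me3, 25uM a-ketoglutarate, ascorbate, Fe(II), NAD+ and FDH added; 50mM HEPES pH 7.5, 0.01% Tween-20. NADH fluorescence (340/450 nm) change over 30 min, room temperature.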

Sequence of Furin (Homo sapiens) (P09958 whole entry, looked up): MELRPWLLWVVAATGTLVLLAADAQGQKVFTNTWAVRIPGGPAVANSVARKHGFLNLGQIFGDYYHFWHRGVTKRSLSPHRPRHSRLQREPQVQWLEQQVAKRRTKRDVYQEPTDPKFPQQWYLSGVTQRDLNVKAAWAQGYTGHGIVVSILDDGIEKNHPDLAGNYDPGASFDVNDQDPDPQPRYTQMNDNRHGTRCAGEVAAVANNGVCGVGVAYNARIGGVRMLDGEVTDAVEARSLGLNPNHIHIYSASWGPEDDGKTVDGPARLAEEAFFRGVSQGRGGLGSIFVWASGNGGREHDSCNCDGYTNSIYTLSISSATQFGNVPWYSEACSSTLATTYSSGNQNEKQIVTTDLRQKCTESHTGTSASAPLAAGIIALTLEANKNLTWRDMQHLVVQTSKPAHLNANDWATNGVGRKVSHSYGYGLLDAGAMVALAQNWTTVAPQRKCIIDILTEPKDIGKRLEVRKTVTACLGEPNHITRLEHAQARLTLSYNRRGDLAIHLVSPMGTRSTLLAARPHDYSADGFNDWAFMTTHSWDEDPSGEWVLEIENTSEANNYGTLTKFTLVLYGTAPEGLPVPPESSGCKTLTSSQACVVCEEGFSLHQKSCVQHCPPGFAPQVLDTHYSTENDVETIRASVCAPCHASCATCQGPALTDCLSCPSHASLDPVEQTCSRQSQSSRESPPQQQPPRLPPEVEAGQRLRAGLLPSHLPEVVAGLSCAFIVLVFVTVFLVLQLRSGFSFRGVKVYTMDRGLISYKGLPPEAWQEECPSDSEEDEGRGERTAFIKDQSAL
Sequence of Lysine-specific demethylase 5B (Homo sapiens) (Q9UGL1 whole entry, looked up): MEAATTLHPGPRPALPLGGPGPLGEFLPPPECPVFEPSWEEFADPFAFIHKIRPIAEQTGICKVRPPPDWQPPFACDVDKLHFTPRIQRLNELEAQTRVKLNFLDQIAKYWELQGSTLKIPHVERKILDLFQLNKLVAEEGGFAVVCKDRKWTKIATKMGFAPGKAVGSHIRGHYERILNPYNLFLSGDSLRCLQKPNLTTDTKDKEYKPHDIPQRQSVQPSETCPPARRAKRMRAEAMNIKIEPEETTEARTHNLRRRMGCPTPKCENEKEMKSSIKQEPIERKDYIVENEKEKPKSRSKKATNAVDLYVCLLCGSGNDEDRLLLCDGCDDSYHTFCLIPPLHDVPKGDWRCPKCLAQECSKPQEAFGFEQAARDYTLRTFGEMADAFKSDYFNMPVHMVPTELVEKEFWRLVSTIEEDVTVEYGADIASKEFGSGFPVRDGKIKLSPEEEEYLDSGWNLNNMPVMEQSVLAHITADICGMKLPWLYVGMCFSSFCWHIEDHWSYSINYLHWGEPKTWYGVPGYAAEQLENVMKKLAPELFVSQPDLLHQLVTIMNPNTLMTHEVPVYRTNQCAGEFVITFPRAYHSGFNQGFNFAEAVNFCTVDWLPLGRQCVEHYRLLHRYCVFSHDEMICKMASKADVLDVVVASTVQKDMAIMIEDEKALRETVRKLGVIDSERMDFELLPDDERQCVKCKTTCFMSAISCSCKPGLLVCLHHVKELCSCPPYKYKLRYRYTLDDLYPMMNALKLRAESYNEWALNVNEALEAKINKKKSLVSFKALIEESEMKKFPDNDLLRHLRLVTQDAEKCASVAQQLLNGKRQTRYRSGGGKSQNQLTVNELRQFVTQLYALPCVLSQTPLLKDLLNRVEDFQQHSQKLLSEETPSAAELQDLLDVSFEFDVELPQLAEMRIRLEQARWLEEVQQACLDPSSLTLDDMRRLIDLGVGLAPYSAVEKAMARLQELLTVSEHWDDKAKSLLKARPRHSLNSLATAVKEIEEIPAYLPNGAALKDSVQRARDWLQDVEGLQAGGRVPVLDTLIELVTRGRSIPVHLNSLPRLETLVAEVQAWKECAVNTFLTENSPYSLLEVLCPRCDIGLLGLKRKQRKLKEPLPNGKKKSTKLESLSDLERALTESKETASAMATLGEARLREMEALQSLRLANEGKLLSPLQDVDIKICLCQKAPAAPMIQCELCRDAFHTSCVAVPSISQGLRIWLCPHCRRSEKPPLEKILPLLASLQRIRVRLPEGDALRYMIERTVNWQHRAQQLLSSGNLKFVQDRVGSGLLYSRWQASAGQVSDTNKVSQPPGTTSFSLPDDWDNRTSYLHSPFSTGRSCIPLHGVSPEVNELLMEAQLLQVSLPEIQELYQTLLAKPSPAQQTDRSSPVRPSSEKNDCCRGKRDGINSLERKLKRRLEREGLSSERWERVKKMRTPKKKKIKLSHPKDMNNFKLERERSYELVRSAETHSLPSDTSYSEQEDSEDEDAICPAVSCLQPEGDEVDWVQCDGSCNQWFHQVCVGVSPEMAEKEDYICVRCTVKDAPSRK
Sequence of N-terminal Xaa-Pro-Lys N-methyltransferase 1 (Homo sapiens) (Q9BV86 whole entry, looked up): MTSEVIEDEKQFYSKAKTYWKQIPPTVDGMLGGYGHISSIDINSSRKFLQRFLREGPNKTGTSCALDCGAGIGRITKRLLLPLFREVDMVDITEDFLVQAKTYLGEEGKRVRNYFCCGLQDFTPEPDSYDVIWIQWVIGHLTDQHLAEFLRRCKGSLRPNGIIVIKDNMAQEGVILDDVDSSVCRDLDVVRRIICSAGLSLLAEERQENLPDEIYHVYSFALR

COc1ccc(-c2ccc3c(N4CCOCC4)nc(N4C[C@@H](C)O[C@@H](C)C4)nc3n2)cc1CO
inactive: outcome [6]
active: Potency [1] 1.31 µM | Potency [2] 1.31 µM | Potency [3] 8.33 µM | Potency (Furin (Homo sapiens)) 24.1 µM | Potency [4] 27.1 µM | Potency [5] 27.1 µM

OC[C@H](Cc1ccccc1)Nc1nc(Oc2ccc3c(c2)CCC3)nc2c1ncn2Cc1ccc(-c2ccccc2)cc1
inactive: Potency [1] | Potency [2] | Potency [3] | Potency [7]

COc1cccc2cc(-c3nc(C4CCC(C(=O)O)CC4)n4ncnc(N)c34)[nH]c12 (stereo unspecified)
inactive: Potency [1] | Potency [8] | Potency [9] | Potency [10]
active: Potency [3] 10.5 µM

CO[C@@H]1[C@H](N(C)C(=O)c2ccccc2)C[C@H]2O[C@]1(C)n1c3ccccc3c3c4c(c5c6ccccc6n2c5c31)C(=O)NC4
inactive: Potency [3]
active: Potency [2] 4.14 µM

COc1ccc(-c2ccc3c(N4CCOC[C@H]4C)nc(N4CCOC[C@H]4C)nc3n2)cc1CO
active: Potency [11] 0.928 µM | Potency [8] 2.08 µM | Potency [3] 0.526 µM | Potency [7] 6.81 µM

Nc1nc2[nH]cc(CCc3ccc(C(=O)N[C@@H](CCC(=O)O)C(=O)O)cc3)c2c(=O)[nH]1
inactive: Potency [1] | Potency [2] | Potency [8] | Potency [3] | Potency [7]

C[C@]1(c2nc3c(C(N)=O)cccc3[nH]2)CCCN1
inactive: Potency [1] | Potency [2] | Potency [11] | Potency [8] | Potency [3]

COc1cc(Nc2ncc3c(n2)-c2ccc(Cl)cc2C(c2c(F)cccc2OC)=NC3)ccc1C(=O)O
active: Potency [11] 18.5 µM | Potency [9] 20 µM
inactive: Potency [1] | Potency [2] | Potency [8] | Potency [10]

CCC(C)n1ncn(-c2ccc(N3CCN(c4ccc(OC[C@H]5CO[C@](Cn6cncn6)(c6ccc(Cl)cc6Cl)O5)cc4)CC3)cc2)c1=O (stereo partly specified)
active: Potency [3] 14.8 µM
inactive: Potency [1] | Potency [2] | Potency [11] | Potency [7] | Potency [9] | Potency [10]

CC(C=CC1=C(C)CCCC1(C)C)=CC=CC(C)=CC(=O)O
inactive: Potency [1] | Potency [2] | Potency [8] | Potency [3] | Potency [7]

CN1CCN(CCCN2c3ccccc3Sc3ccc(C(F)(F)F)cc32)CC1
active: Potency [1] 23.3 µM | Potency [2] 20.8 µM | Potency [11] 20.8 µM | Potency [8] 20.8 µM | Potency [3] 16.6 µM | Potency [12] 44.7 µM
inactive: Potency [13] | Potency [4] | Potency [5] | Potency [7] | Potency [14] | outcome [15]

O=NN(CCCl)C(=O)NCCCl
inactive: Potency [1] | Potency [2] | Potency [11] | Potency [8] | Potency [3] | Potency [13] | Potency [7] | outcome [15]

CCN(CC)CCCC(C)Nc1ccnc2cc(Cl)ccc12 (stereo unspecified)
active: Potency [13] 15 µM
inactive: Potency [1] | Potency [2] | Potency [11] | Potency [8] | Potency [3] | Potency [12] | Potency (Furin (Homo sapiens)) | Potency [4] | Potency [5] | Potency [7] | activity change, negative = inhibition [9] 52.4% [at 19.1 µM] | outcome [10] inactive [at 10.7 µM] | Potency [14] | outcome [15] | outcome [6]

NC(=O)c1ccc(I)c([N+](=O)[O-])c1
inactive: Potency [1] | Potency [2] | Potency [11] | Potency [8] | Potency [7]
active: Potency [3] 55.4 µM

O=C(c1cc(Cc2n[nH]c(=O)c3ccccc23)ccc1F)N1CCN(C(=O)C2CC2)CC1
active: Potency [3] 14.8 µM
inactive: Potency [1] | Potency [2] | Potency [11] | Potency [8] | Potency [7] | Potency [9] | Potency [10]

Cc1oncc1C(=O)Nc1ccc(C(F)(F)F)cc1
inactive: Potency [2] | Potency [11] | Potency [8] | Potency [3] | Potency [12] | Potency [13] | Potency [7] | outcome [15]

NC(N)=NC(=O)c1nc(Cl)c(N)nc1N
active: Potency [12] 50.1 µM | Potency [13] 23.8 µM
inactive: Potency [1] | Potency [2] | Potency [8] | Potency [3]

CS(=O)(=O)c1ccc(C(=O)Nc2ccc(Cl)c(-c3ccccn3)c2)c(Cl)c1
inactive: Potency [1] | Potency [2] | Potency [8] | Potency [3] | Potency [9] | Potency [10]

Cc1cn[nH]c1
inactive: Potency [1] | Potency [2] | Potency [11] | Potency [8] | Potency [3] | Potency [13] | outcome [15]

CCOc1ccn(-c2ccc(F)cc2)c(=O)c1C(=O)Nc1ccc(Oc2ccnc(N)c2Cl)c(F)c1
inactive: Potency [1] | Potency [3] | Potency [7] | Potency [9] | Potency [10]

CCCS(=O)(=O)Nc1ccc(F)c(C(=O)c2c[nH]c3ncc(-c4ccc(Cl)cc4)cc23)c1F
inactive: Potency [1] | Potency [3] | Potency [7] | Potency [10]

CCOc1cc(N2CCC(O)CC2)ccc1Nc1ncc2c(n1)N(C)c1ccccc1C(=O)N2C
inactive: Potency [7]
active: Potency [3] 7.43 µM

CN(C)c1ccc(C2Nc3ccc4ccccc4c3C3=C2C(=O)CC(C)(C)C3)cc1Br (stereo unspecified)
inactive: Potency [1] | Potency [7] | Potency [9] | Potency [10]

COCC(=O)NCC=Cc1ccc2ncnc(Nc3ccc(Oc4ccc(C)nc4)c(C)c3)c2c1
inactive: Potency [1] | Potency [14] | outcome [6]
active: Potency [8] 42.7 µM | Potency (Furin (Homo sapiens)) 30.3 µM

Cc1c(CN2CCN(C(=O)C(C)C)CC2)sc2c(N3CCOCC3)nc(-c3cnc(N)nc3)nc12
active: Potency [1] 2.08 µM | Potency [2] 0.827 µM | Potency [11] 0.928 µM | Potency [8] 1.04 µM | Potency [3] 1.05 µM

Oc1cccc(-c2nc(N3CCOCC3)c3oc4ncccc4c3n2)c1
active: Potency [2] 1.7 µM | Potency [11] 0.38 µM | Potency [8] 3.02 µM | Potency [3] 4.18 µM
